# Results taken from PubChem BioAssay.
# For some of these results: Measured potencies and affinities stand elsewhere. Some of the results follow. Calls of active or inactive are those of the source.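 Rule for the calls, unless noted: active = GFP response above 150% of the DMSO level; inconclusive = fewer than 70 events counted for a yeast strain; inactive = the rest.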
# What was measured:
# [1] = biological target: Cell division control protein 42 homolog (Homo sapiens) (UniProt P60953); experiment: activated mutant Cdc42 GTP-binding inhibitors, dose response, biochemical, multiplex bead flow cytometry, Bodipy-FL-GTP (AID 1333;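 active = fitted half-maximal concentration within the tested dose range, moderate curve steepness, a statistically real signal drop, and little compound fluorescence or tag-binding interference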)
# Cell division control protein 42 homolog (Homo sapiens), sequence (P60953 whole entry, looked up): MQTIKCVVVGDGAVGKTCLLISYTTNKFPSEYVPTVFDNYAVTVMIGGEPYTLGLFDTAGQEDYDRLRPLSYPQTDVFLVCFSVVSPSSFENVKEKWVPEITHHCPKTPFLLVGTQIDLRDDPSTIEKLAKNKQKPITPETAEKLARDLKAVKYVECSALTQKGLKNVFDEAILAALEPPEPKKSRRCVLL
# [2] = biological target: Cell division control protein 42 homolog (Homo sapiens) (UniProt P60953); experiment: wildtype Cdc42 GTP-binding inhibitors, dose response, biochemical, multiplex bead flow cytometry, Bodipy-FL-GTP (AID 1334;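 active = fitted half-maximal concentration within the tested range, moderate curve steepness, significant signal drop, and little compound fluorescence or bead-linkage interference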); details: bead-based flow cytometry, Bodipy-FL-GTP binding to GST-Cdc42; at 100 µM (top of the series)
# [3] = test system: Ras-related protein Rab-7a (dog), GTP binding; experiment: Rab7 GTP binding inhibitors, potency, dose response, biochemical, wildtype, multiplex bead flow cytometry (AID 1336; call rule not given here)
# [4] = biological target: Ras-related C3 botulinum toxin substrate 1 (Homo sapiens) (UniProt P63000); experiment: wildtype Rac1 GTP binding inhibitors, dose response, biochemical, multiplex bead flow cytometry (AID 1340;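 active = dose curve with midpoint inside tested range, moderate steepness, plateau gap beyond fit error, low compound glow and bead-link interference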); details: GST-Rac1 beads, Bodipy-FL-GTP binding; at 100 µM (top of the series)
# [5] = biological target: GTPase HRas (Homo sapiens) (UniProt P01112); experiment: activated Ras mutant GTP binding inhibitors, dose response, biochemical, multiplex bead flow cytometry (AID 1341;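 active = dose-response curve with midpoint inside the tested range, moderate steepness, significant amplitude and little compound fluorescence or bead-attachment interference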;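 note: GST-tagged constitutively activated Ras mutant immobilized on beads and multiplexed with other GTPases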)
# [6] = RPL19A-GFP modulators, yeast TOR pathway, confirmation, cell-based, S. cerevisiae, flow cytometry, cherry picks, mother/daughter gates (AID 2270;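 active = GFP response below 50% of the DMSO control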); details: S. cerevisiae RPL19A-GFP strain, 3 h, at 10 µM, stronger effect = lower value, 100 = same GFP as DMSO wells
# [7] = LAP4-GFP expression modulators in yeast, confirmation, cell-based, cherry picks, flow cytometry, mother/daughter gates (AID 2271;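 active = GFP response above 150% of the DMSO control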;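 note: ratio of sample to DMSO plate mean so 100% equals DMSO level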); details: S. cerevisiae LAP4-GFP strain, 3 h, at 10 µM, stronger effect = higher value
# [8] = modulators of MEP2-GFP levels in yeast, confirmation, S. cerevisiae, flow cytometry GFP, cherry picks (AID 2272;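 active = GFP response above 150% of the DMSO control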;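 note: ratio of well signal to plate DMSO mean so 100% equals DMSO level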); details: S. cerevisiae MEP2-GFP strain, 3 h, at 10 µM, stronger effect = higher value
# [9] = AGP1-GFP expression modulators, hit retest, confirmation, cell-based, flow cytometry, S. cerevisiae, cherry picks (AID 2273);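 note: median GFP channel fluorescence over the whole cell population gate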; details: S. cerevisiae AGP1-GFP strain, 3 h, at 10 µM
# [10] = modulators of CIT2-GFP expression in yeast, confirmation, S. cerevisiae, GFP fusion, cherry picks, mother/daughter gates (AID 2274); details: S. cerevisiae CIT2-GFP strain, flow cytometry, 3 h, at 10 µM, stronger effect = higher value
# [11] = disruption of biotin probe capture by avidin, counter-screen for RGS protein interaction modulators, biochemical, flow cytometry, bead-based (AID 1783;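 active = inhibition above 50%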;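 note: median green fluorescence of gated singlet beads compared with DMSO control wells; 0% = DMSO wells and 100% = complete loss of bead fluorescence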); details: streptavidin beads, fluorescein-biotin binding, at 10 µM, stronger effect = higher value
# [12] = biological target: Guanine nucleotide-binding protein G(o) subunit alpha (Homo sapiens) (UniProt P09471); experiment: RGS8-Galphao binding modulators, confirmation, biochemical, multiplexed bead flow cytometry, single concentration (AID 1836; in the data active = binding response below about 72% or above about 130%; inactive = in between;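 note: Galphao activated as GDP AlF4 complex before binding bead RGS8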); details: bead-based flow cytometry RGS8-Galphao binding, fluorescence; at 10 µM; actives lie on both sides
# Guanine nucleotide-binding protein G(o) subunit alpha (Homo sapiens), sequence (P09471 whole entry, looked up): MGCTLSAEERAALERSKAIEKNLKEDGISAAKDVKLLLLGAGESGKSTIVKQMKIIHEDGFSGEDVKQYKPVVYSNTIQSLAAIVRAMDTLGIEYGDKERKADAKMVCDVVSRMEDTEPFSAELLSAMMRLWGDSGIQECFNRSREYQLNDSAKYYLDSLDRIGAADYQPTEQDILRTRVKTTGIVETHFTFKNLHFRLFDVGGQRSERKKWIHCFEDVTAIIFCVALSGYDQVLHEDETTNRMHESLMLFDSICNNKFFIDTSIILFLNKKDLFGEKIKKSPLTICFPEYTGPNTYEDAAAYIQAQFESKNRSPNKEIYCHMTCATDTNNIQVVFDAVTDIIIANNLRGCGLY
# [13] = biological target: Guanine nucleotide-binding protein G(o) subunit alpha (Homo sapiens) (UniProt P09471); experiment: RGS7-Galphao binding modulators, confirmation, biochemical, multiplexed bead flow cytometry, single concentration (AID 1837; in the data active = response below about 75% or above about 130%; inactive = in between;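 note: fluorescent Galphao activated with GDP and aluminum fluoride binding bead-coupled RGS7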); details: bead-based flow cytometry RGS7-Galphao binding; at 10 µM; actives lie on both sides
# [14] = biological target: Regulator of G-protein signaling 16 (Homo sapiens) + Guanine nucleotide-binding protein G(o) subunit alpha (Homo sapiens) (UniProt O15492+P09471); experiment: modulators of RGS16-Galphao protein binding, confirmation, biochemical, single concentration, multiplexed bead flow cytometry (AID 1838; in the data active = response below about 74% or above about 130%; inactive = in between;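 note: Galphao activated as the GDP aluminium fluoride complex binding bead-coupled RGS16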); details: bead-based flow cytometry, at 10 µM, actives lie on both sides
# Regulator of G-protein signaling 16 (Homo sapiens) + Guanine nucleotide-binding protein G(o) subunit alpha (Homo sapiens), sequence (O15492 whole entry, looked up): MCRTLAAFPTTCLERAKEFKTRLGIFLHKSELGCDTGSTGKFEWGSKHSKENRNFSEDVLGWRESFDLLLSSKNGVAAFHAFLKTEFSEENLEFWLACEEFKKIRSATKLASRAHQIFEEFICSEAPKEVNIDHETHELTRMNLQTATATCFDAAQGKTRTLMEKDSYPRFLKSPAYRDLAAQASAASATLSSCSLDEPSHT
# Regulator of G-protein signaling 16 (Homo sapiens) + Guanine nucleotide-binding protein G(o) subunit alpha (Homo sapiens), sequence (P09471 whole entry, looked up): as the sequence (P09471 whole entry, looked up) above
# [15] = biological target: Guanine nucleotide-binding protein G(o) subunit alpha (Homo sapiens) (UniProt P09471); experiment: modulators of RGS4-Galphao protein binding, confirmation, biochemical, single concentration, multiplexed bead flow cytometry (AID 1840; in the data active = binding response below about 74% or above about 130%; inactive = in between); details: at 10 µM, actives lie on both sides
# [16] = biological target: Guanine nucleotide-binding protein G(o) subunit alpha (Homo sapiens) + Regulator of G-protein signaling 19 (Homo sapiens) (UniProt P09471+P49795); experiment: regulators of RGS19-Galphao binding, confirmation, biochemical, single point, multiplexed bead flow cytometry (AID 1841; in the data active = response below about 50% or above about 160%; inactive = in between;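 note: 100% = no compound control and 0% = blank background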); details: bead-based flow cytometry RGS19-Galphao binding; at 10 µM; actives lie on both sides
# Guanine nucleotide-binding protein G(o) subunit alpha (Homo sapiens) + Regulator of G-protein signaling 19 (Homo sapiens), sequence (P09471 whole entry, looked up): as above
# Guanine nucleotide-binding protein G(o) subunit alpha (Homo sapiens) + Regulator of G-protein signaling 19 (Homo sapiens), sequence (P49795 whole entry, looked up): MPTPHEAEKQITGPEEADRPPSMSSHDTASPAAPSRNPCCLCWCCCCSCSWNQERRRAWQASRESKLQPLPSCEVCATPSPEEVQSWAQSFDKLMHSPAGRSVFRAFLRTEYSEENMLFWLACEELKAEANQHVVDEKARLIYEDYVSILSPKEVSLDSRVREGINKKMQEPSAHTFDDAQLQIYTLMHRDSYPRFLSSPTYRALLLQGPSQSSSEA
# [17] = measured here: daughter cell gate
# [18] = measured here: mother cell gate
# [19] = measured here: daughter cell gate response
# [20] = measured here: mother cell gate response
structure (smiles),measurement,setting,value
CCOC(=O)c1c(NC(=O)c2c(N)n(CCCOC)c3nc4ccccc4nc23)sc2c1CCCC2,outcome,[1],inactive
same,"fluorescence, percent of control (lower = inhibition)",[2],77.3%
same,outcome,[3],inactive
same,"GTP binding signal, raw median fluorescence (lower = inhibition) (MCF (arbitrary fluorescence units))",[4],151
same,outcome,[5],inactive
CCOCCCn1c(N)c(C(=O)Nc2sc3c(c2C(=O)OC)CCCC3)c2nc3ccccc3nc21,outcome,[1],inactive
same,"fluorescence, percent of control (lower = inhibition)",[2],64.4%
same,outcome,[3],inactive
same,"GTP binding signal, raw median fluorescence (lower = inhibition) (MCF (arbitrary fluorescence units))",[4],127
same,outcome,[5],inactive
C[C@H](O)[C@H]1CC[C@H]2[C@@H]3CCC4=CC(=O)CC[C@]4(C)[C@H]3CC[C@]12C,GFP response vs DMSO,[6],97.8% (inactive)
same,GFP response vs DMSO,[6]; [17],93%
same,GFP response vs DMSO,[6]; [18],99.6%
same,GFP response relative to DMSO,[7],117% (inactive)
same,GFP response relative to DMSO,[7]; [19],117%
same,GFP response relative to DMSO,[7]; [20],120%
same,GFP response vs DMSO,[8],95.7% (inactive)
same,"GFP response, % of DMSO",[9],93.7% (inactive)
same,"GFP response, % of DMSO",[10],96.5% (inactive)
same,"GFP response, % of DMSO",[10]; [17],89.9%
same,"GFP response, % of DMSO",[10]; [18],98.7%
CCN(CC)c1ccc(/C=N/c2sc3c(c2C#N)C2CCN3CC2)c(O)c1,outcome,[1],inactive
same,"fluorescence, percent of control (lower = inhibition)",[2],91.1%
same,outcome,[3],inactive
same,"GTP binding signal, raw median fluorescence (lower = inhibition) (MCF (arbitrary fluorescence units))",[4],248
same,outcome,[5],inactive
Cc1ccc(-n2c(O)c(/C=N/c3ncc(Br)cc3Br)c(=O)[nH]c2=O)cc1,outcome,[1],inactive
same,"fluorescence, percent of control (lower = inhibition)",[2],49.1%
same,outcome,[3],inactive
same,"GTP binding signal, raw median fluorescence (lower = inhibition) (MCF (arbitrary fluorescence units))",[4],59.9
same,outcome,[5],inactive
CC12CN3CC(C)(CN(C1)C31CCOCC1)C2=O,GFP response vs DMSO,[6],95.6% (inactive)
same,GFP response vs DMSO,[6]; [17],96.9%
same,GFP response vs DMSO,[6]; [18],96.6%
same,GFP response relative to DMSO,[7],99.2% (inactive)
same,GFP response relative to DMSO,[7]; [19],97.6%
same,GFP response relative to DMSO,[7]; [20],100%
same,GFP response vs DMSO,[8],96.2% (inactive)
same,"GFP response, % of DMSO",[9],99.5% (inactive)
same,"GFP response, % of DMSO",[10],101% (inactive)
same,"GFP response, % of DMSO",[10]; [17],103%
same,"GFP response, % of DMSO",[10]; [18],101%
O=c1[nH]c(=S)[nH]c(O)c1N=Nc1cc2c(cc1[N+](=O)[O-])OCO2,outcome,[1],inactive
same,"fluorescence, percent of control (lower = inhibition)",[2],24.3%
same,outcome,[3],inactive
same,"GTP binding signal, raw median fluorescence (lower = inhibition) (MCF (arbitrary fluorescence units))",[4],211
same,outcome,[5],inactive
C[C@]12CC[C@@H](O)C[C@@H]1CC[C@@H]1[C@@H]2CC[C@]2(C)[C@@H](O)CC[C@@H]12,GFP response vs DMSO,[6],92.2% (inactive)
same,GFP response vs DMSO,[6]; [17],87.3%
same,GFP response vs DMSO,[6]; [18],94.1%
same,GFP response relative to DMSO,[7],112% (inactive)
same,GFP response relative to DMSO,[7]; [19],107%
same,GFP response relative to DMSO,[7]; [20],119%
same,GFP response vs DMSO,[8],89.9% (inactive)
same,"GFP response, % of DMSO",[9],90% (inactive)
same,"GFP response, % of DMSO",[10],85.5% (inactive)
same,"GFP response, % of DMSO",[10]; [17],86.2%
same,"GFP response, % of DMSO",[10]; [18],87.8%
Cc1cc(C)cc(N2C(=O)NC(=O)/C(=C\C=C\c3ccco3)C2=O)c1,outcome,[1],inactive
same,"fluorescence, percent of control (lower = inhibition)",[2],32.8%
same,outcome,[3],inactive
same,"GTP binding signal, raw median fluorescence (lower = inhibition) (MCF (arbitrary fluorescence units))",[4],206
same,outcome,[5],inactive
CN(C)c1ccc(/C=C/C=C2/C(=O)NC(=O)N(c3ccccc3)C2=O)cc1,outcome,[1],inactive
same,"fluorescence, percent of control (lower = inhibition)",[2],23.6%
same,outcome,[3],inactive
same,"GTP binding signal, raw median fluorescence (lower = inhibition) (MCF (arbitrary fluorescence units))",[4],155
same,outcome,[5],inactive
CC[C@@H]1C(=O)OC[C@@H]1Cc1cncn1C,GFP response vs DMSO,[6],99.5% (inactive)
same,GFP response vs DMSO,[6]; [17],98.3%
same,GFP response vs DMSO,[6]; [18],100%
same,GFP response relative to DMSO,[7],102% (inactive)
same,GFP response relative to DMSO,[7]; [19],101%
same,GFP response relative to DMSO,[7]; [20],102%
same,GFP response vs DMSO,[8],104% (inactive)
same,"GFP response, % of DMSO",[9],103% (inactive)
same,"GFP response, % of DMSO",[10],99.3% (inactive)
same,"GFP response, % of DMSO",[10]; [17],98.3%
same,"GFP response, % of DMSO",[10]; [18],100%
Nc1ccc(C(=O)N/N=C2/CN3CCC2CC3)cc1,inhibition,[11],-1.4% (inactive)
same,binding response (% of control),[12],102% (inactive)
same,response (percent of control binding),[13],98.3% (inactive)
same,response (% of control binding),[14],99.4% (inactive)
same,binding response (% of control),[15],100% (inactive)
same,response (percent of control binding),[16],92.4% (inactive)
CCOc1ccc(C2SCC(=O)Nc3c2c(C)nn3C2CCOC(C)(C)C2)cc1 (stereo not drawn),outcome,[1],inactive
same,"fluorescence, percent of control (lower = inhibition)",[2],96.5%
same,outcome,[3],inactive
same,"GTP binding signal, raw median fluorescence (lower = inhibition) (MCF (arbitrary fluorescence units))",[4],195
same,outcome,[5],inactive
Cc1ccccc1OCCCn1cc(C(=O)O)c2ccccc21,outcome,[1],inactive
same,"fluorescence, percent of control (lower = inhibition)",[2],68.3%
same,outcome,[3],inactive
same,"GTP binding signal, raw median fluorescence (lower = inhibition) (MCF (arbitrary fluorescence units))",[4],37.8
same,outcome,[5],inactive
Cc1ccc(C)c(OCCn2cc(C(=O)O)c3ccccc32)c1,outcome,[1],inactive
O=C1CN=C(c2ccccc2F)c2cc(Cl)ccc2N1,GFP response vs DMSO,[6],99.3% (inactive)
same,GFP response vs DMSO,[6]; [17],99%
same,GFP response vs DMSO,[6]; [18],99.1%
same,GFP response relative to DMSO,[7],97.4% (inactive)
same,GFP response relative to DMSO,[7]; [19],98.7%
same,GFP response relative to DMSO,[7]; [20],98.3%
same,GFP response vs DMSO,[8],100% (inactive)
same,"GFP response, % of DMSO",[9],98% (inactive)
same,"GFP response, % of DMSO",[10],107% (inactive)
same,"GFP response, % of DMSO",[10]; [17],105%
same,"GFP response, % of DMSO",[10]; [18],111%
C[C@]12CCC(=O)C=C1CC[C@@H]1[C@@H]2CC[C@]2(C)C(=O)CC[C@@H]12,GFP response vs DMSO,[6],96.8% (inactive)
same,GFP response vs DMSO,[6]; [17],95.1%
same,GFP response vs DMSO,[6]; [18],97.7%
same,GFP response relative to DMSO,[7],102% (inactive)
same,GFP response relative to DMSO,[7]; [19],102%
same,GFP response relative to DMSO,[7]; [20],101%
same,GFP response vs DMSO,[8],94.1% (inactive)
same,"GFP response, % of DMSO",[9],91.2% (inactive)
same,"GFP response, % of DMSO",[10],98.3% (inactive)
same,"GFP response, % of DMSO",[10]; [17],97.2%
same,"GFP response, % of DMSO",[10]; [18],99.7%
